Source: PubChem (several laboratories)
CYP2C19 act = increases human CYP2C19 enzyme activity; activation factor at 5 µM; recombinant CYP2C19, luciferin-H EGE luminescence; hits give high values; 0 = fully inhibited enzyme, 1 = untreated enzyme; P33261; 96,000 tested, under 10 active;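 active means activation factor of at least 2 at 5 µM in the primary screen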;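 further: 0 = wells with 2.5 mM tranylcypromine and 1 = vehicle-only wells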
Target sequence (P33261 whole entry, looked up): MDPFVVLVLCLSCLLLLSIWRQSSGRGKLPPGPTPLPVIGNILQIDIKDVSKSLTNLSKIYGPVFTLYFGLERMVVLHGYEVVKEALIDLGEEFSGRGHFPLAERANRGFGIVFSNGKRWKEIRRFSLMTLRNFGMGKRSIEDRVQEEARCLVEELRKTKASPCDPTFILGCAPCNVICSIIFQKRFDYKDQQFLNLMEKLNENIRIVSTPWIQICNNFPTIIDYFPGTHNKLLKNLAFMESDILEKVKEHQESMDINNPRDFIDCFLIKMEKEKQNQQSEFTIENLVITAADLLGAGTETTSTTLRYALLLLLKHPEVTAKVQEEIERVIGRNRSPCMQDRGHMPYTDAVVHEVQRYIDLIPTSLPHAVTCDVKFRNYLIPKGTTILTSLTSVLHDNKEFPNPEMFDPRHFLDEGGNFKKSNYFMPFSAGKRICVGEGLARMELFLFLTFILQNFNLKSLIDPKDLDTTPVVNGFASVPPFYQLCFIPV
CYP2C9 inh = human CYP2C9 inhibition. inhibition, % at 5 µM. 96,000 tested, 20% active. CYP2C9 Supersomes, luciferin-H conversion, luminescence;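 active means blocking of liver enzyme CYP2C9 beyond about 50% at 5 µM, limit read from the data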
CYP2C9 activ = activators of human CYP2C9; recombinant CYP2C9, luciferin-H conversion, luminescence; hits give high values; factor 1 = untreated enzyme, 0 = blocked; AID 1024; activation factor at 5 µM; P11712; 96,000 tested, 1.4% active;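 active means activation factor of 2 or more for CYP2C9 at a 5 µM dose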;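 further: 0 = sulfaphenazole-blocked wells and 1 = vehicle-only wells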
CYP2C19 inhib = blocks human cytochrome P450 2C19. P33261. CYP2C19 Supersomes, luciferin-H EGE luminescence, 30 min. inhibition, % at 5 µM. 96,000 tested, 21% active;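 active means CYP2C19 inhibition above a set limit at 5 µM in the primary screen, cut at about 50% in these data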;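 further: plate controls were negative control wells for no effect and 2.5 mM tranylcypromine positive control for full effect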
Cav32 inh = inhibitors of human Cav3.2 T-type calcium channel; 100,000 tested, 4% active; AID 449739; B-score at 10 µM; Cav3.2-expressing cells, Fluo-4 calcium fluorescence FDSS; hits give low values;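 active means single-dose well whose peak fluorescence ratio is a statistical outlier from its plate by either plate-standardised score or position-corrected B-score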
* = called active by the depositor. In the library only some 27% were active in any assay of this set; here they are far more common.

`CCOC(=O)C(=Cc1ccc(-c2ccsc2C(=O)OC)o1)C(=O)OCC` gave CYP2C19 act 0.7, CYP2C9 inh 50*, CYP2C9 activ 0.5, CYP2C19 inhib 34 and Cav32 inh -1.9.
Screening CCc1cc2c(C)cc(=O)oc2cc1OC(=O)C1CCCN1C(=O)OC(C)(C)C (stereo not drawn) returned CYP2C19 act 0.7, CYP2C9 inh 39, CYP2C9 activ 0.6, CYP2C19 inhib 30 and Cav32 inh -0.82.
Screening O=C(Nc1ccccc1)N(Cc1ccccc1)C1=NCCS1 returned CYP2C19 act 0.9, CYP2C9 inh 56*, CYP2C9 activ 0.4, CYP2C19 inhib 12 and Cav32 inh 0.34.
COc1cccc(CN(CC(=O)NC2CCCC2)C(=O)CCC(=O)Nc2cc(C)on2)c1 was read as CYP2C19 act 0.5, CYP2C9 inh 78*, CYP2C9 activ 0.2 and CYP2C19 inhib 51*.
Screening CCOCCCNC(=O)c1cc2c(-c3ccc(Cl)cc3)nn(C)c2s1 returned CYP2C19 act 0.4, CYP2C9 inh 49, CYP2C9 activ 0.5, CYP2C19 inhib 61* and Cav32 inh -0.31.
For COc1cc(-n2c(C)nc3cc(C(=O)N4CCOCC4)ccc32)cc(OC)c1OC the results were CYP2C19 act 1.1, CYP2C9 inh -13, CYP2C9 activ 1.1 and CYP2C19 inhib -14.
O=C(NCc1ccc2c(c1)OCO2)C(=O)NC1CCCCC1 was read as CYP2C19 act 0.8, CYP2C9 inh 23, CYP2C9 activ 0.8, CYP2C19 inhib 19 and Cav32 inh 2.
Screening Cn1c(SCC(=O)N2c3ccccc3Sc3ccc(Cl)cc32)nnc1-c1ccco1 returned Cav32 inh -3.8.
For COC(=O)c1cccc(C23CC4(C2)[C@H](CN(Cc2cccnc2)[C@@H]4c2ccccc2)C3c2ccc(C(F)(F)F)cc2)c1 (stereo partly drawn) the results were Cav32 inh -0.72.
For CC1CCN(C(=O)Cn2c(=O)n(Cc3ccc4c(c3)OCO4)c(=O)c3ccccc32)CC1 the results were CYP2C19 act 0.8, CYP2C9 inh 54*, CYP2C9 activ 0.5, CYP2C19 inhib 22 and Cav32 inh -2.4.
COc1ccc(CN(Cc2ccccn2)S(=O)(=O)c2ccc(-n3cnnn3)c(OC)c2)cc1 was read as CYP2C19 act 0.1, CYP2C9 inh 92*, CYP2C9 activ 0.1, CYP2C19 inhib 89* and Cav32 inh -0.37.
`O=S(=O)(Nc1ccc2c(c1)nc1n2CCN(Cc2ccccc2)C1)c1ccc(Cl)cc1` gave CYP2C19 act 0.1, CYP2C9 inh 98*, CYP2C9 activ 0, CYP2C19 inhib 88* and Cav32 inh -3.6.
`O=C(NCc1ccccc1)NC1(C(=O)N2CCN(c3ccccc3)CC2)CCCCC1` gave CYP2C19 act 0.4, CYP2C9 inh 33, CYP2C9 activ 0.7, CYP2C19 inhib 57* and Cav32 inh 1.2.
For CCN(CC)S(=O)(=O)c1cccc(C(=O)N2CCCCC2)c1 the results were CYP2C19 act 1, CYP2C9 inh -14, CYP2C9 activ 1.1, CYP2C19 inhib -1 and Cav32 inh 0.11.
For Cc1cc(C(C)(C)C)oc1C(=O)N(CC(=O)NC1CCCC1)Cc1ccccc1Cl the results were CYP2C19 act 0.7, CYP2C9 inh 54*, CYP2C9 activ 0.5, CYP2C19 inhib 35 and Cav32 inh -3.6.
COC(=O)c1ccc(S(=O)(=O)N(Cc2cc3cc4c(cc3[nH]c2=O)OCO4)C2CCCCC2)cc1 was read as CYP2C19 act 1, CYP2C9 inh 1, CYP2C9 activ 1 and CYP2C19 inhib -2.
Screening CC[C@@H]1CC=C[C@H]2[C@H]1C(=O)N(Cc1ccccc1)[C@H]2c1ccc2ccccc2c1 returned Cav32 inh -2.6.
For CC(=O)N1CCc2cc(S(=O)(=O)N3c4ccccc4CC3C)ccc21 (stereo not drawn) the results were CYP2C19 act 0.9, CYP2C9 inh 30, CYP2C9 activ 0.7, CYP2C19 inhib 14 and Cav32 inh -2.3.
CCc1nc(NCCN)c(C#N)c2c1CSC(C)(C)C2 was read as CYP2C19 act 0.9, CYP2C9 inh 35, CYP2C9 activ 0.6, CYP2C19 inhib 14 and Cav32 inh -0.073.
CCOc1ccc(CCNC(=O)CCN2C(=O)COc3ccccc32)cc1OCC was read as CYP2C19 act 0.9, CYP2C9 inh 32, CYP2C9 activ 0.7, CYP2C19 inhib 15 and Cav32 inh -2.2.
Screening Cc1ccc(SC(C)C(=O)Nc2cccc(N(C)S(C)(=O)=O)c2)cc1 (stereo not drawn) returned CYP2C19 act 0.4, CYP2C9 inh 83*, CYP2C9 activ 0.2, CYP2C19 inhib 61* and Cav32 inh -0.2.
For COC(=O)C1=C(C)NC(=O)/C1=C\c1cc(C)n(-c2ccccc2C)c1C the results were CYP2C19 act 1, CYP2C9 inh 4, CYP2C9 activ 1, CYP2C19 inhib 4 and Cav32 inh 0.52.
`Cc1cc(/C=N/n2cnnc2)c(C)n1-c1ccc(OCc2ccccc2F)cc1` gave CYP2C19 act 0.7, CYP2C9 inh 19, CYP2C9 activ 0.8, CYP2C19 inhib 29 and Cav32 inh -1.1.
`Cn1c(=O)cc(SCC(=O)N2CCN(Cc3ccc4c(c3)OCO4)CC2)c2ccccc21` gave CYP2C19 act 0.8, CYP2C9 inh 52*, CYP2C9 activ 0.5, CYP2C19 inhib 24 and Cav32 inh 0.71.
For Cc1nn(C)cc1/C=N/NC(=S)Nc1ccccc1 the results were CYP2C19 act 0.8, CYP2C9 inh 37, CYP2C9 activ 0.6, CYP2C19 inhib 21 and Cav32 inh 0.11.
Cc1ccc(-c2nnc(-c3ccncc3)n2-c2ccc(C)cc2)cc1 was read as CYP2C19 act 0.6, CYP2C9 inh 20, CYP2C9 activ 0.8, CYP2C19 inhib 38 and Cav32 inh 0.0083.
`CCOC(=O)c1ccccc1NC(=O)CSc1ncc(C(=O)OCC)c(N)n1` gave CYP2C19 act 0.6, CYP2C9 inh 88*, CYP2C9 activ 0.1, CYP2C19 inhib 40 and Cav32 inh -1.8.
`O=C1c2ccccc2CC1(Cc1ccccc1)Cc1ccccc1` gave Cav32 inh -2.2.
CC(=O)c1cccc(NC(=O)NC(C)C2CCCO2)c1 (stereo not drawn) was read as CYP2C19 act 1, CYP2C9 inh -9, CYP2C9 activ 1.1, CYP2C19 inhib 1 and Cav32 inh 0.32.
O=C(O)CN1CCN(Cc2ccc(F)cc2Cl)C1=O was read as Cav32 inh 0.18.
